The values below come from PubChem BioAssay (NCI).

Compounds without any hit were thinned out: in the full panel of roughly 83,000, 20% have a hit.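 Note: values are percent growth. 100 is the growth of untreated cells, values between 100 and 0 indicate rising inhibition; between -100 and 0 indicates cell death.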 Unmarked numbers belong to inactive results. The source made the active and inactive calls. How the source made its calls: active means growth percent below 10; inactive means the rest.

What all share (assay): NCI-60 one-dose screen, 48 h (100 = growth as untreated, 0 = no growth, -100 = all killed)
Conditions in all cases: 10 µM unless noted

The subject of experiment [1] is HCT-15 colon.
The test system of experiment [2] is HT29 colon.
For experiment [3], the system named is SNB-75 CNS.
Experiment [4] has as its system SNB-19 CNS.
Experiment [5] concerns U251 CNS.
The test system of experiment [6] is PC-3 prostate.
Experiment [7] relates to SK-MEL-5 melanoma.
Experiment [8] has as its system UACC-62 melanoma.
Experiment [9] deals with LOX IMVI melanoma.
Experiment [10] concerns SK-MEL-28 melanoma.

For the molecule `c1ccc(C(c2nc3ncncc3[nH]2)N2CSc3nc4ccccc4n3C2)cc1` (stereo not given), the growth in experiment [1] was 101%; in experiment [2], 107%; in experiment [3], 91%; in [4] it was 100%; in experiment [5], 107%; in experiment [6] it was 95.6%. Besides, the growth in experiment [7] was 106%; in [8], 93.1%; in experiment [9], 102%; in experiment [10], 104%.

Take `CNC(=O)c1cc(-n2ccc3cc(NC(=O)Nc4ccc(N5CCOCC5)c(C(F)(F)F)c4)ccc32)ccn1`: the growth in experiment [1] is 30.2%; in experiment [2], 19.6%; in [3], 17.1%; in experiment [4], 74.2%; in experiment [5], 42%; in [6] it was 4.72% (active). Also, the growth was 4.69% (active) in experiment [7], 13.4% in [8], 13.3% in [9] and 62.9% in [10].

`NC(N)=Nc1ccc(Oc2cccc(NC(N)=Nc3ccc(I)cc3F)c2)cc1`: the growth in experiment [1] was 86.9%; in experiment [2] it was 62.5%; in experiment [3], 73.2%; in [4], 20.7%; in experiment [5] it was 47.4%; in experiment [6] it was 27.5%. The growth in experiment [7] is 74%; in experiment [8], 77.8%; in [9] it was 48%; in experiment [10], 85.7%.

On to `CC(=O)Nc1cccc(Nc2nc(N[C@@H](C)c3ccccc3)c3ccccc3n2)c1`, for which the growth in experiment [1] was 10.4%; in [2], 4.28% (active); in [3] it was -19.3% (active); in experiment [4] it was 20.6%; in experiment [5] it was 14.3%; in [6], 21.3%. For the same molecule, the growth was -5.52% (active) in experiment [7], 28.6% in [8], -70.2% (active) in experiment [9] and 42.3% in [10].

Consider `CCCCCc1ccc(S(=O)(=O)Nc2cccc(-c3csc(NC(=O)CN4CCN(C)CC4)n3)c2)cc1`, for which the growth was 11.7% in experiment [1]; 25.5% in experiment [2]; 89.5% in experiment [3]; 85% in [4]; 49.7% in [5]; 67.1% in experiment [6]. For the same molecule, the growth in [7] was 50.8%; in experiment [8], 92.2%; in [9], -58% (active); in experiment [10], 89.4%.

`COc1cc(/C=N/NC(=O)c2cn(C3CC3)c3c(OC)c(N4CC5CCCNC5C4)c(F)cc3c2=O)ccc1O` (stereo not given): the growth is 32% in [1]; -0.257% (active) in experiment [2]; 106% in experiment [3]; 26.2% in experiment [4]; -67% (active) in experiment [5]; 45.1% in [6]. The growth in experiment [7] is 95.4%; in experiment [8] it was 91.5%; in experiment [9], -83.5% (active); in experiment [10] it was 94.4%.

Turning to `CCO/C=N/C1=C(C#N)C(c2ccc(Cl)cc2)c2sc3c(C)cccc3c2O1` (stereo not given), the growth is 12.5% in experiment [1]; 4.77% (active) in [2]; -5.08% (active) in experiment [3]; 18.4% in experiment [4]; 20.7% in experiment [5]; 12% in [6]. In addition, the growth in experiment [7] was 30.7%; in [8], 9.19% (active); in [9] it was 22.1%; in [10] it was 60.5%.

Take `COc1cc(Nc2c(C#N)cnn3cc(-c4cnn(CC(C)(C)O)c4)cc23)ccc1Cl`: the growth in experiment [1] is 29.9%; in [2] it was 54.3%; in experiment [3] it was 55.5%; in experiment [4] it was 88.1%; in experiment [5], 67.2%; in experiment [6] it was 62.4%. Moreover, the growth is 65.3% in experiment [7], 46% in [8], 31% in [9] and 86% in [10].

As to `CC(=O)N1N=C(c2cccc(-n3cccc3)c2)CC1c1cccc(F)c1` (stereo not given), the growth in experiment [1] is 92.8%; in experiment [2], 100%; in experiment [3], 104%; in experiment [4], 88.5%; in experiment [5] it was 93.4%; in [6] it was 84.9%. In addition, the growth in experiment [7] is 98.7%; in [8] it was 81%; in experiment [9], 95.5%; in experiment [10], 103%.

Take `O=C(CN1CCN(c2cc(=O)[nH]c3ccc(F)cc23)CC1)Nc1ccc(Cl)cc1`: the growth in experiment [1] was 79.3%; in [2] it was 100%; in [3] it was 13%; in experiment [4], 21.3%; in [5] it was 42.6%; in [6] it was 78.6%. Besides, the growth in [7] was 80.9%; in experiment [8], 47.9%; in experiment [9], 75.2%; in [10], 82.3%.

For `NS(=O)(=O)c1ccc(Nc2nc(SCc3ccccc3)nc3ccccc23)cc1`, the growth in experiment [1] was 39.1%; in experiment [2], 41%; in [3], 70.5%; in experiment [4], 78.2%; in experiment [5], 60.1%; in [6], 54.1%. The growth was 49.8% in experiment [7], 70% in experiment [8], 52.3% in experiment [9] and 91.6% in experiment [10].

For the molecule `Nc1ccccc1NC(=O)c1ccc(NC(=O)C/C=C/c2cccnc2)cc1`, the growth was 30.2% in [1]; 18.1% in experiment [2]; 44.6% in experiment [3]; 39.4% in experiment [4]; 21.5% in experiment [5]; 36.9% in experiment [6]. Besides, the growth in [7] was 12.3%; in experiment [8] it was 15%; in experiment [9], 20.3%; in experiment [10], 0.0488% (active).

As for `COc1ccc(S(=O)(=O)NCCCNc2nccc(-c3[nH]c(-c4ccccc4)nc3-c3ccc(Cl)c(O)c3)n2)cc1`, the growth in experiment [1] was 93.7%; in experiment [2], 73.8%; in experiment [3], 108%; in experiment [4], 105%; in [5], 83.3%; in experiment [6], 66.4%. Moreover, the growth in experiment [7] is 56.9%; in [8], 18.1%; in experiment [9] it was 56.9%; in experiment [10] it was 23.5%.

As to `N/C(=N\C(N)=N\c1nc2ccccc2s1)c1ccc(C(F)(F)F)cc1`, the growth was 28.8% in [1]; 105% in experiment [2]; 97.2% in experiment [3]; 90.3% in experiment [4]; 41.9% in experiment [5]; 8.57% (active) in experiment [6]. The growth in experiment [7] was 89%; in experiment [8], 97.8%; in experiment [9], 18.3%; in experiment [10], 94.8%.

In the case of `CC/C(=C/c1c(O)cccc1OC)c1ccc2c(OC)cccc2[o+]1`, the growth in experiment [1] was 92.2%; in [2], 110%; in experiment [3] it was 98.8%; in experiment [4], 99.4%; in [5] it was 99.5%; in experiment [6] it was 95.3%. The growth is 104% in experiment [7], 90.6% in experiment [8], 95% in experiment [9] and 97.3% in [10].

Turning to `COc1ccc(-c2cc(-c3ccc(Cl)cc3)c(C#N)c(=O)n2Cc2ccc(C(=O)O)cc2)cc1`, the growth is 79% in experiment [1]; 117% in [2]; 3.46% (active) in [3]; 90.1% in [4]; 84.3% in experiment [5]; 68.9% in experiment [6]. Further, the growth in [7] was 87.2%; in [8], 18.4%; in experiment [9], 75.7%; in experiment [10], 60.7%.

Take `COc1cc(/C=C2\C(=O)Nc3ccccc32)ccc1OCc1ccc(Cl)cc1`: the growth is 93.9% in experiment [1]; 109% in [2]; 104% in experiment [3]; 97.1% in [4]; 107% in experiment [5]; 94.8% in experiment [6]. Also, the growth was 103% in experiment [7], 87.6% in experiment [8], 99.8% in experiment [9] and 92.9% in experiment [10].

With `CCCn1cnc2c(c1=N)C(c1ccc(OC)cc1)c1sc3c(C)cccc3c1O2` (stereo not given), the growth in experiment [1] was 14.6%; in experiment [2], 7.24% (active); in [3], 17.8%; in experiment [4], 24%; in experiment [5], 20.6%; in [6], 6.95% (active). Further, the growth is 40.3% in experiment [7], 14.3% in experiment [8], 25.1% in experiment [9] and 53.9% in experiment [10].

Consider `Cn1ccnc1C(=O)/C=C/c1ccc(NC(=O)c2c(F)c(F)c(F)c(F)c2F)cc1`, for which the growth was 85.9% in experiment [1]; 112% in experiment [2]; 103% in experiment [3]; 98.3% in experiment [4]; 99% in [5]; 100% in experiment [6]. In addition, the growth in experiment [7] is 91.2%; in experiment [8] it was 97.2%; in [9], 81.6%; in experiment [10], 105%.

On to `COc1ccc2[nH]cc(-c3csc4nc(-c5ccccc5)cn34)c2c1`, for which the growth is 11.3% in experiment [1]; -8.92% (active) in experiment [2]; -4.19% (active) in experiment [3]; 23.6% in [4]; 13.6% in experiment [5]; 19.4% in [6]. For the same molecule, the growth is 47.2% in experiment [7], 32.4% in experiment [8], -2.73% (active) in experiment [9] and 73.8% in experiment [10].

`CC(=O)c1ccc(Nc2nc(SCC(C)C)nc(-c3ccccc3)c2C#N)cc1`: the growth was 95.3% in [1]; 106% in experiment [2]; 93.3% in [3]; 38.5% in [4]; 32.4% in [5]; 104% in experiment [6]. Also, the growth was 99.7% in experiment [7], 75.3% in experiment [8], 86.9% in experiment [9] and 101% in experiment [10].

`CCOc1ccc(NC2=C(Cl)C(=O)c3nc(C)ccc3C2=O)cc1`: the growth in [1] is -83.2% (active); in experiment [2] it was 15.9%; in [3], 96.5%; in experiment [4], 44.7%; in experiment [5] it was 15.6%; in [6], 10.4%. For the same molecule, the growth was -98.6% (active) in experiment [7], -43.3% (active) in [8], -76.4% (active) in experiment [9] and 8.93% (active) in experiment [10].

On to `O=C(CCn1cc[n+](CC(=O)c2ccc(-c3ccccc3)cc2)c1)Nc1cccc2cccnc12`, for which the growth in experiment [1] was 96.5%; in [2], 70.7%; in experiment [3] it was 45.4%; in experiment [4], 61.4%; in experiment [5] it was 61.2%; in experiment [6] it was 55.9%. Further, the growth in [7] is 81.1%; in [8], 58.8%; in [9], 82.5%; in experiment [10] it was 67.3%.

Consider `Cc1cc2ncc(-c3cc4ccccc4c(N4CCN(C)CC4)n3)nc2cc1C`, for which the growth in [1] was -69.7% (active); in experiment [2] it was -60.4% (active); in experiment [3] it was 56.1%; in experiment [4], 73%; in experiment [5], -30.9% (active); in [6], 57.5%. In addition, the growth in experiment [7] was 16.2%; in experiment [8], -46.6% (active); in [9] it was -83.8% (active); in experiment [10], -69.9% (active).

Regarding `CN1CCN(Cc2ccc(NC(=O)c3cncc(C#Cc4cnc5ccc(OCC6(C)COC6)nn45)c3)cc2C(F)(F)F)CC1`, the growth in [1] is -78.6% (active); in [2], -37.5% (active); in [3] it was -68.7% (active); in experiment [4] it was -86.1% (active); in [5], -62% (active); in experiment [6], -69% (active). The growth in experiment [7] was -93.2% (active); in [8], -90.5% (active); in [9], -93.5% (active); in [10], -89.2% (active).

Consider `CCNC(=O)N1CCc2cc(OC)c(OCCc3ccc(OC)cc3)cc2C1c1ccc([N+](=O)[O-])cc1C` (stereo not given), for which the growth was 7.24% (active) in experiment [1]; 4.69% (active) in [2]; 21% in experiment [3]; 28.4% in experiment [4]; 16.4% in experiment [5]; 23.4% in experiment [6]. Further, the growth in experiment [7] was 0.509% (active); in experiment [8] it was 30.4%; in [9] it was 7.24% (active); in [10] it was 47.8%.
